Laboratory results published in PubChem BioAssay (NCATS).
Inconclusive results are not listed. Active and inactive are the calls of the source. Unless noted, the call rests on the fitted dose curve; in most records, active means well fitted curve in either direction with a large enough effect (not every such curve was filed as active); inconclusive means small, poorly fitted or top-dose-only effect, or another doubt; inactive means flat fitted curve, though single readings scatter.

How the values were obtained:
[1] = molecular target: Lysosomal acid glucosylceramidase (Homo sapiens) (UniProt P04062); test: Glucocerebrosidase-p2 (AID 348; in the data active means potency below about 10 µM; further: potency means the concentration at half of the fitted maximal effect); conditions: purified GBA, blue fluorogenic substrate, 40 min
Outline: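 Normal human glucocerebrosidase (0.2 nM) with blue fluorogenic substrate (80 uM final) in citrate/phosphate pH 5.9 with 10mM sodium taurocholate, 0.01% tween-20; 40 min RT, NaOH/glycine stop; fluorescence Ex 365/Em 440; AC50 from a titration from 0.6 nM upwards.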

[2] = AP1 Signaling Pathway (AID 357); conditions: ME-180 AP-1-bla reporter, EGF-induced, beta-lactamase ratio, 5 h; at 7.69 µM (top of the series) unless noted; further: on the % scale 0 is the no-effect control and ±100 the full control effect
Outline: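 ME-180 cells with beta-lactamase reporter under AP-1 response element, stimulated with EC50 EGF; compounds tested in titration series, 5 h at 37 °C. CCF4 substrate added 2.5 h at room temperature; 460/530 nm emission ratio gave %activity and AC50.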

[3] = NFAT Signaling Pathway (AID 444); conditions: Jurkat NFAT-bla M1, carbachol, beta-lactamase ratio, 5 h; at 7.69 µM (top of the series) unless noted;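 further: carbachol stimulus at about its EC50 of 1 µM final; on the % scale 0 is the no-effect control and ±100 the full control effect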
Outline: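 Jurkat cells carrying an NFAT-driven β-lactamase reporter and co-transfected muscarinic M1 receptor were treated with compound plus carbachol (1 uM final, an EC50 level) for 5 h at 37 °C. CCF4 loading followed for 1 h at RT; 460/530 nm ratio gave %activity.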

[4] = Stat Signaling Pathway (AID 446); conditions: ME-180 SIE beta-lactamase reporter, IL-6 stimulated, 5 h; at 7.69 µM (top of the series) unless noted;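 further: ME-180 cervical cancer cells given 40 pM IL-6 alongside compound; SIE-controlled beta-lactamase reporter measured as 460/530 nm FRET emission ratio; on the % scale 0 is the no-effect control and ±100 the full control effect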
Outline: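 FRET read-out (405 nm excitation, 460/530 nm emission) of a beta-lactamase reporter under a STAT-inducible element in ME-180 cervical carcinoma cells. Cells with compound receive 40 pM IL-6 for 5 h. Values are normalised to AC90 stimulation and AC90 JAK-inhibitor controls.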

[5] = molecular target: Glucocorticoid receptor (Homo sapiens) (UniProt P04150); test: GR-EFC Redistribution (AID 451; calls by dose curve; further: potency means the concentration at half of the fitted maximal effect); conditions: CHO-K1 GR-EFC translocation, beta-gal luminescence, 2 h
Outline: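 CHO-K1 cells stably expressing nuclear-localized β-gal enzyme acceptor and GR fused C-terminally to the enzyme donor fragment; ligand-driven nuclear translocation restores β-gal by complementation. Compounds titrated up to 46 uM final, 2 h at 37 °C; luminescence read.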

[6] = molecular target: Mitogen-activated protein kinase 10 (Mus musculus) (UniProt Q61831); test: JNK3 AlphaScreen Assay (AID 530); conditions: JNK3 lysate, c-Jun phosphorylation; series mostly up to 57.1 µM;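 further: kinase came from lysate of stimulated human HepG2 cells; signal reports phosphorylation of biotinylated GST-cJun 1-79 at Ser73 with 10 µM ATP; on the % scale 0 is the no-effect control and ±100 the full control effect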
Outline: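 Phosphorylation of biotinylated GST-cJun(1-79) at Ser73 is measured by AlphaScreen proximity luminescence. Enzyme is JNK3 in HepG2 lysates activated with interleukin-1beta and tumor necrosis factor alpha; ATP is 10 uM final.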

[7] = molecular target: 3',5'-cyclic-AMP phosphodiesterase 4B (Homo sapiens) (UniProt Q07343); test: qHTS Assay for Inhibitors of PDE-IV (AID 607; active means well fitted activation curve with a large enough effect in the main read-out, with a control signal flat, not every such curve was filed as active; further: % of control where 0% means no effect); conditions: HEK293 ACTOne CNG channel cells, membrane potential fluorescence; series mostly up to 22.9 µM
Outline: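 Cell-based read-out of cAMP via a modified cyclic nucleotide-gated channel and membrane potential dye (535/590 nm) in HEK293 cells expressing PDE4 endogenously. Compounds tested up to 22.9 uM final; 100 uM RO 20-1724 reference.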

[8] = molecular target: Cytochrome P450 3A4 (Homo sapiens) (UniProt P08684); test: qHTS Assay for Activators of Cytochrome P450 3A4 (AID 885; active means well fitted curve in the direction sought with a large enough effect; an effect the other way counts as inactive or inconclusive; further: nearly all actives have a fitted effect of over 65% in size; further: potency means the concentration at half of the fitted maximal effect); conditions: recombinant CYP3A4, Luciferin-PPXE luminescence, 60 min; series mostly up to 57.1 µM
Outline: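 Luminescent readout of luciferin formed from 25 uM Luciferin-PPXE (KM level) by 20 nM CYP3A4 in 200 mM KPO4, with 60 min NADPH-driven reaction at room temperature after 10 min compound exposure. Ketoconazole (57 uM) defined 100% inhibition.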

[9] = Primary qHTS for small molecule stabilizers of the endoplasmic reticulum resident proteome: Secreted ER Calcium Modulated Protein (SERCaMP) assay (AID 1508630; active means well fitted curve in the direction sought with a large enough effect; an effect the other way counts as inactive or inconclusive; further: on the % scale 0 is the no-effect control and ±100 the full control effect); conditions: SH-SY5Y GLuc-SERCaMP (Gaussia luciferase released on ER calcium loss) secretion, thapsigargin, luminescence; series mostly up to 38.4 µM
Outline: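 The SH-SY5Y reporter protocol was run at 3 concentrations up to 38.3 uM (primary) or 11 concentrations (follow-up): 16 h compound, 100 nM thapsigargin for 4 h, then extracellular luciferase luminescence.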

[10] = Confirmation and Secondary Assay for Modulators of Hemoglobin Beta Chain Splicing at IVS2 654 locus (AID 910; active means well fitted curve in the direction sought with a large enough effect; an effect the other way counts as inactive or inconclusive;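 further: per-well total GFP intensity by laser scanning cytometry after 2-day treatment; % of control where 0% means no effect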); conditions: HeLa EGFP-654 splicing reporter, GFP fluorescence, 48 h; series mostly up to 38.3 µM
Outline: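 HeLa cells stably carrying EGFP interrupted by mutant beta-globin IVS2-654 intron (CMV-driven) were treated with compound for 2 days at 37C; corrected splicing was scored as total peak GFP intensity per well (488 nm excitation, 500-520 nm emission).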

[11] = molecular target: Ubiquitin carboxyl-terminal hydrolase 1 (Homo sapiens) (UniProt O94782); test: Inhibitors of USP1/UAF1: Pilot qHTS (AID 504865; active means well fitted curve in the direction sought with a large enough effect; an effect the other way counts as inactive or inconclusive; further: nearly all actives have a fitted effect of over 35% in size; further: potency means the concentration at half of the fitted maximal effect); conditions: purified USP1/UAF1, Ub-rhodamine cleavage fluorescence; series mostly up to 54.9 µM
Outline: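 1nM USP1/UAF1 + cpd, 15 min RT; start w/ Ub-Rho 150nM final; kinetic FL 480/540 nm, 6 reads q60 s. Buffer 50mM HEPES pH 7.8, 0.5mM EDTA, 1mM TCEP, 0.01% Tween-20, 0.1 mg/ml BSA.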

[12] = molecular target: Cytochrome P450 1A2 (Homo sapiens) (UniProt P05177); test: p450-cyp1a2 (AID 410; calls by dose curve; further: potency means the concentration at half of the fitted maximal effect;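 on activity change, negative = inhibition: -100% = full effect of reference inhibitor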); conditions: recombinant CYP1A2, luciferin-ME demethylation, luminescence; series mostly up to 57 µM
Outline: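 O-Demethylation of luciferin 6' methyl ether by human CYP1A2 is monitored as luciferase luminescence. Substrate sits at Km (100uM); enzyme is 20nM. Values are scaled to 57 uM furafylline as maximal inhibition.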

[13] = molecular target: Cytochrome P450 3A4 (Homo sapiens) (UniProt P08684); test: qHTS Assay for Inhibitors and Substrates of Cytochrome P450 3A4 (AID 884; active means well fitted curve in the direction sought with a large enough effect; an effect the other way counts as inactive or inconclusive; further: nearly all actives have a fitted effect of over 50% in size; further: potency means the concentration at half of the fitted maximal effect); conditions: recombinant CYP3A4, Luciferin-PPXE luminescence; series mostly up to 57.1 µM
Outline: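 Luminescent readout of luciferin produced by CYP3A4 (20 nM) dealkylation of Luciferin-PPXE, 25 uM (its KM). NADPH-driven reaction ran 60 min at RT after 10 min compound preincubation; data scaled to 57 uM ketoconazole as 100% inhibition.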

[14] = molecular target: Cytochrome P450 2D6 (Homo sapiens) (UniProt P10635); test: qHTS Assay for Inhibitors and Substrates of Cytochrome P450 2D6 (AID 891; active means well fitted curve in the direction sought with a large enough effect; an effect the other way counts as inactive or inconclusive; further: potency means the concentration at half of the fitted maximal effect; nearly all actives have a fitted effect of over 60% in size); conditions: recombinant CYP2D6, luciferin-ME EGE luminescence; series mostly up to 57.1 µM
Outline: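 Luminescent read-out of luciferin formed by 5 nM human CYP2D6 demethylating 30 uM Luciferin-ME EGE (Km level) over 60 min at room temperature after NADPH regeneration addition. Data normalized to full inhibition by 1.43 uM quinidine.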

[15] = molecular target: Glucocorticoid receptor (Homo sapiens) (UniProt P04150); test: GR-GFP Redistribution (AID 450;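 active means compounds whose dose series gives a full or clear partial fitted curve of increased nuclear translocation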; further: potency means the concentration at half of the fitted maximal effect); conditions: U2OS GR-GFP nuclear translocation, laser cytometry, 2 h
[16] = qHTS Assay for Identification of Small Molecule Agonists for Hypoxia Response Element Signaling Pathway (AID 914; active means well fitted activation curve with a large enough effect in the signal ratio, with a control signal flat, not every such curve was filed as active; the % refers to the signal ratio; further: potency means the concentration at half of the fitted maximal effect; on activation: % of control where 0% means no effect); conditions: ME-180 (cervical carcinoma) HRE-bla reporter, beta-lactamase ratio, CoCl2, 17 h; activation: active compounds read high
Outline: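 In Opti-MEM containing 0.5% dialyzed FBS and 10 mM HEPES, ME-180 HRE-bla cells received a compound titration and EC50 CoCl2. They were incubated 17 hours, then CCF4-loaded 2.5 hours at room temperature before ratio reading.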

[17] = molecular target: Cytochrome P450 2C9 (Homo sapiens) (UniProt P11712); test: qHTS Assay for Inhibitors and Substrates of Cytochrome P450 2C9 (AID 883; active means well fitted curve in the direction sought with a large enough effect; an effect the other way counts as inactive or inconclusive; further: on the % scale 0 is the no-effect control and ±100 the full control effect; nearly all actives have a fitted effect of over 60% in size); conditions: recombinant CYP2C9, luciferin-H luminescence, 60 min; series mostly up to 57.1 µM
Outline: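 A luminogenic readout tracked human CYP2C9 (10nM) converting deoxyluciferin (100uM, at KM) in 25mM KPO4 during 60 min at 37C with regenerated NADPH. Values normalized to 57uM sulphaphenazole as complete inhibition.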

[18] = Confirmation and Secondary Assay for Modulators of Hemoglobin Beta Chain Splicing at IVS2 705 locus (AID 930; active means well fitted curve in the direction sought with a large enough effect; an effect the other way counts as inactive or inconclusive;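 further: HeLa cells stably expressing the EGFP-705 splicing reporter; GFP fluorescence per well restored by corrected splicing of the IVS2-705 intron in EGFP; % of control where 0% means no effect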); conditions: HeLa EGFP-705 splicing reporter, GFP fluorescence, 48 h; series mostly up to 38.3 µM
Outline: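 Per-well GFP, captured at 1 x 8 µm resolution with 488 nm excitation, served as the read-out for HeLa EGFP-705 cells incubated 2 days with test compound versus DMSO.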

Cytochrome P450 1A2 (Homo sapiens), sequence (P05177 whole entry, looked up): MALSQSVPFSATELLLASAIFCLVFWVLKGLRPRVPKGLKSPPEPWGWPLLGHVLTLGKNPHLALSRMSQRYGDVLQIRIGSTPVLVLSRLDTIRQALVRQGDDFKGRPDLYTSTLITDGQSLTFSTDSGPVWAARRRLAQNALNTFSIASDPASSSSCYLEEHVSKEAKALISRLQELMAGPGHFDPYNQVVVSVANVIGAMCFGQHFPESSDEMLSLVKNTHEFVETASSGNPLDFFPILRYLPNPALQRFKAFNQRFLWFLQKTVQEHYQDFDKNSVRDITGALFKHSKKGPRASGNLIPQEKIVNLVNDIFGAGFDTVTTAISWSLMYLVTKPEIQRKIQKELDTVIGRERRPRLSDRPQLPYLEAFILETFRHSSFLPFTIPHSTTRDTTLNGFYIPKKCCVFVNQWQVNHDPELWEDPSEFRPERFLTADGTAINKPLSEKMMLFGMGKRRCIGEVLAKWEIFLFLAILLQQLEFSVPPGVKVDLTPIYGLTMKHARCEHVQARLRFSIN
Lysosomal acid glucosylceramidase (Homo sapiens), sequence (P04062 whole entry, looked up): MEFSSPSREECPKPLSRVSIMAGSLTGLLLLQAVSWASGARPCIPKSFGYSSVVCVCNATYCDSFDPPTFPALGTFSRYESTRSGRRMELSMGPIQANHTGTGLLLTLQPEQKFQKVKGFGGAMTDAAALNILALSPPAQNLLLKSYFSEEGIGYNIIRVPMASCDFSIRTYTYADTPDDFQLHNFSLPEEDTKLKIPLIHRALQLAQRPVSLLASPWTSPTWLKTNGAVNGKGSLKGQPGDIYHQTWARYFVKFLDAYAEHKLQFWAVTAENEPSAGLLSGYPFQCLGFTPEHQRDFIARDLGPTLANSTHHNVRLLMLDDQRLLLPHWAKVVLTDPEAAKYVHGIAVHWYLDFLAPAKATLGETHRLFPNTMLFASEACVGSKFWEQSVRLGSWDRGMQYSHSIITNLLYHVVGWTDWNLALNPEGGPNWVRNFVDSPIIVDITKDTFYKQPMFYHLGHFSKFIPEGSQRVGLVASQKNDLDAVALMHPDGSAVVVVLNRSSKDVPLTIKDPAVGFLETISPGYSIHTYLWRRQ
Glucocorticoid receptor (Homo sapiens), sequence (P04150 whole entry, looked up, the tested form may be a part): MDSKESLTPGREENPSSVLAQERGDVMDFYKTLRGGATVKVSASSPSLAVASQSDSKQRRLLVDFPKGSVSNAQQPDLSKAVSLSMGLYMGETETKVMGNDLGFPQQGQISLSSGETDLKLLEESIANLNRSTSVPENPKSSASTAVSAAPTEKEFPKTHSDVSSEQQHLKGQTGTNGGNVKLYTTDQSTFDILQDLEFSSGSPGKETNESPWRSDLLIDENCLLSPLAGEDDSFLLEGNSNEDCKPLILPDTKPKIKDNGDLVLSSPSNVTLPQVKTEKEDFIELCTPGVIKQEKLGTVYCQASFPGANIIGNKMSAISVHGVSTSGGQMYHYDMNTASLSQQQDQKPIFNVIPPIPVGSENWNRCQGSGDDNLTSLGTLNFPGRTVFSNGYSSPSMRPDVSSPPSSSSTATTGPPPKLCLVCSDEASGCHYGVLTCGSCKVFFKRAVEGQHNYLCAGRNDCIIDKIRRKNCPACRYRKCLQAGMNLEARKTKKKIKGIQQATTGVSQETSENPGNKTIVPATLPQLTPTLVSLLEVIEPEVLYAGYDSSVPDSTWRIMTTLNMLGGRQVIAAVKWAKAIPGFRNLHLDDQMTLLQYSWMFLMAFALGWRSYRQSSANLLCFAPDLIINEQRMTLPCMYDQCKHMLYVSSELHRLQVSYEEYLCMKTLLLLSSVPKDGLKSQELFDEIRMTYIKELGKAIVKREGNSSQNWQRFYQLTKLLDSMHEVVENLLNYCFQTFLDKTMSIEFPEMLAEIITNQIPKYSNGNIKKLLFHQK
3',5'-cyclic-AMP phosphodiesterase 4B (Homo sapiens), sequence (Q07343 whole entry, looked up): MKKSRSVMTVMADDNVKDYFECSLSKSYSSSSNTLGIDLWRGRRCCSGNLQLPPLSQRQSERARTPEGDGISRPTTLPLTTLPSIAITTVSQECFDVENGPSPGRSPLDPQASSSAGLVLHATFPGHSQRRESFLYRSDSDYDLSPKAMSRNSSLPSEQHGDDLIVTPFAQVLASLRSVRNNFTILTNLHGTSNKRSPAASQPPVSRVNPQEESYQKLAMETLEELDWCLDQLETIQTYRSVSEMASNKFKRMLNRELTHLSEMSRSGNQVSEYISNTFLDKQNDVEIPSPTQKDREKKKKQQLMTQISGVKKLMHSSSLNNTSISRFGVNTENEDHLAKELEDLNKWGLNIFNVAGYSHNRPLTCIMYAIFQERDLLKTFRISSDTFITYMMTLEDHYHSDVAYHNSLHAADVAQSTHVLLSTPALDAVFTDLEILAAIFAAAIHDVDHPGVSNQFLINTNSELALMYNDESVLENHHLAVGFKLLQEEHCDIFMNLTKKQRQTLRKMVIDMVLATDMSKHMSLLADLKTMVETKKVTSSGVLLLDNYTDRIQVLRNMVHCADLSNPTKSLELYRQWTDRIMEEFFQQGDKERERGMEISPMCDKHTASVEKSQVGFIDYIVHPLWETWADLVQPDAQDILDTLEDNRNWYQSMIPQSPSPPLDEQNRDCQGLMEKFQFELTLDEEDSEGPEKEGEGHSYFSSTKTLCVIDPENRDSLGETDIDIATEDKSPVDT
Cytochrome P450 3A4 (Homo sapiens), sequence (P08684 whole entry, looked up): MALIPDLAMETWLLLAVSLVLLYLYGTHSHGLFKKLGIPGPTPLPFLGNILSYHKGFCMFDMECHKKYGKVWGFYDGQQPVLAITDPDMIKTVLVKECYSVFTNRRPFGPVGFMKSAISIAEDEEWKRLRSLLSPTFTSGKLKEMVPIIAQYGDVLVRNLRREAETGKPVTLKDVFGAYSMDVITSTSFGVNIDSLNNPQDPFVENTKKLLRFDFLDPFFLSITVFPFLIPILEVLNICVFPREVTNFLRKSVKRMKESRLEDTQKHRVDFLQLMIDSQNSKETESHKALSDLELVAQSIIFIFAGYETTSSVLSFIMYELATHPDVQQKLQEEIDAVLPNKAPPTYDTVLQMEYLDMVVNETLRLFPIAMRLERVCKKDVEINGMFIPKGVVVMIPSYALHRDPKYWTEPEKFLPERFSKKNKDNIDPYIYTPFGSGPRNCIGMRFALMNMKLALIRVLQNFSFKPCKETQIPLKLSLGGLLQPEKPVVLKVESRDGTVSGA
Cytochrome P450 2D6 (Homo sapiens), sequence (P10635 whole entry, looked up): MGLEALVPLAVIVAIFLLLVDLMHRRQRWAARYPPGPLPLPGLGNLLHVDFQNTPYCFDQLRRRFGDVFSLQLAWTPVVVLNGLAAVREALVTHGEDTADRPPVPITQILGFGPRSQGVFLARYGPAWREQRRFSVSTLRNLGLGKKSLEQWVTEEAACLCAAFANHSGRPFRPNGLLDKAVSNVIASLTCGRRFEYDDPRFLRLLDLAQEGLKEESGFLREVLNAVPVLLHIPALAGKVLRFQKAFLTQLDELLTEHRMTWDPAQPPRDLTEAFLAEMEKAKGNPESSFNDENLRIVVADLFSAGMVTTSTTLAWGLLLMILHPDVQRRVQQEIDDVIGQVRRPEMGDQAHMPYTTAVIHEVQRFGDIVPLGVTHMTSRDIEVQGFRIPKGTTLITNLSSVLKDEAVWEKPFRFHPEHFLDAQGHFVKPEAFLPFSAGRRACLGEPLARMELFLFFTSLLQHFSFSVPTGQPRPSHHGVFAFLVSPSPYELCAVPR
Ubiquitin carboxyl-terminal hydrolase 1 (Homo sapiens), sequence (O94782 whole entry, looked up): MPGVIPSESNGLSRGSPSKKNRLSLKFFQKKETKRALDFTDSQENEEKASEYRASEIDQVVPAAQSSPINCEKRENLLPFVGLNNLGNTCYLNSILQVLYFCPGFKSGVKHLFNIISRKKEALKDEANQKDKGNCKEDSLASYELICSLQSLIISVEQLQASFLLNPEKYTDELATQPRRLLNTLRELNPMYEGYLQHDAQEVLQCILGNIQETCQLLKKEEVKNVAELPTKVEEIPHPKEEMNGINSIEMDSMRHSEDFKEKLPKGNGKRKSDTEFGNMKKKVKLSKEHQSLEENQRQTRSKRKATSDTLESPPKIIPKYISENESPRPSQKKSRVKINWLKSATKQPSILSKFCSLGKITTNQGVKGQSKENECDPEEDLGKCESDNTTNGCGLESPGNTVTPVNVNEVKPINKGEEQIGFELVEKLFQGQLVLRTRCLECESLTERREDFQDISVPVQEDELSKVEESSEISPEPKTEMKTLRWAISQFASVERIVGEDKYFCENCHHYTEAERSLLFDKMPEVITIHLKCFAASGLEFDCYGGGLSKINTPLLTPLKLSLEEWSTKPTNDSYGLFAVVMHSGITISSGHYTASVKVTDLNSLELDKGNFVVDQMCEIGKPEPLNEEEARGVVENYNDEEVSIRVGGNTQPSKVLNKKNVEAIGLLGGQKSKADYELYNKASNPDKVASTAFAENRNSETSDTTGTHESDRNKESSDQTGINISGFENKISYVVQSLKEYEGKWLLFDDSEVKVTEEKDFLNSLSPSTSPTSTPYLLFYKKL
Cytochrome P450 2C9 (Homo sapiens), sequence (P11712 whole entry, looked up): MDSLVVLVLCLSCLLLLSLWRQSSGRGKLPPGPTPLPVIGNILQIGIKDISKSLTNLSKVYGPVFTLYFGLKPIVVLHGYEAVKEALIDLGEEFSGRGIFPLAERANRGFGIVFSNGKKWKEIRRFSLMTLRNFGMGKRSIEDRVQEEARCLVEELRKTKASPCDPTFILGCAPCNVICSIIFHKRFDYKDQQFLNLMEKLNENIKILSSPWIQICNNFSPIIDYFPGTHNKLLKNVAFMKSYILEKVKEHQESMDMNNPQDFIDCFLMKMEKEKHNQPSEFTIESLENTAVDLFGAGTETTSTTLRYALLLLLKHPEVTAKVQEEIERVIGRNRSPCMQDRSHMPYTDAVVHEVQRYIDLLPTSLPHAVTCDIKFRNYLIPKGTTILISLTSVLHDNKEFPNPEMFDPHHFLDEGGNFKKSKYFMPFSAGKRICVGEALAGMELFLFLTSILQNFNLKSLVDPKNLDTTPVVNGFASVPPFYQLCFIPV

O=C(c1ccncc1)N1CCC[C@@]2(CCN(Cc3ccccc3)C2)C1
inactive: Potency [1] > 11.4 µM | activity change, negative = inhibition [2] 1% | activity change, negative = inhibition [3] -11.7% | activity, negative = inhibition [4] 7.78% | Potency [5] > 46 µM | Potency [6] | Potency [7] | Potency [8] | outcome [9]

O=C(Nc1cccc(F)c1)N1CCC2(CC1)CCN(C(=O)c1ccncc1)CC2
inactive: Potency [1] > 11.4 µM | activity change, negative = inhibition [2] -9.1% | activity change, negative = inhibition [3] -6.93% | activity, negative = inhibition [4] -7.63% | Potency [5] > 46 µM | Potency [6] | Potency [7] | Potency [8] | outcome [9]

Cc1cccc(CNc2cc(-c3ccccc3C)ncn2)c1
active: Potency [11] 44.7 µM
inactive: Potency [10]

c1cncc(-c2nc(NCCN3CCOCC3)c3ccccc3n2)c1
inactive: Potency [10]

CN(C)Cc1ccccc1-c1cncnc1Nc1ccc(F)cc1
inactive: Potency [11]

Cn1cccc1C(=O)N1CCC2(CCCN(C(=O)Nc3cccc(C#N)c3)C2)CC1
inactive: Potency [1] > 11.4 µM | activity change, negative = inhibition [2] -6.91% | activity, negative = inhibition [4] -16.1% | Potency [6] | Potency [7] | outcome [9]

CS(=O)(=O)N1CCC2(CC1)CN(C(c1ccccc1)c1ccccc1)C2
inactive: Potency [1] > 11.4 µM | Potency [12] | activity change, negative = inhibition [3] -0.932% | activity, negative = inhibition [4] -5.62% | Potency [5] > 46 µM | Potency [6] | Potency [7] | Potency [13] | outcome [9]
active: Potency [8] 15.8 µM | Potency [14] 2.51 µM

CS(=O)(=O)N1CCC2(CCN(Cc3ccc(C#N)cc3)CC2)CC1
inactive: Potency [1] > 11.4 µM | activity change, negative = inhibition [2] 3.08% | activity, negative = inhibition [4] 3.96% | Potency [6] | Potency [7] | outcome [9]

CCNc1ncc2nc(-c3cc(F)cc(F)c3)c(=O)n(Cc3cccs3)c2n1
inactive: Potency [1] > 11.4 µM | Potency [15] > 9.22 µM | Potency [6] | Potency [8] | outcome [9]
active: Potency [12] 5.01 µM | activity, negative = inhibition [4] 135% [activator] | Potency [16] 0.794 µM

O=c1c(-c2ccc(Cl)cc2)nc2cnc(N3CCNCC3)nc2n1Cc1ccc(F)cc1
active: Potency [12] 15.8 µM
inactive: Potency [1] > 11.4 µM | Potency [15] > 9.22 µM | Potency [5] > 46 µM | Potency [7] | Potency [8] | outcome [9]

COc1cccc(Nc2ncc3nc(CCc4ccccc4)c(=O)n(C4CC4)c3n2)c1
active: Potency [12] 5.01 µM
inactive: Potency [1] > 11.4 µM | activity, negative = inhibition [4] -19.3% | Potency [15] > 9.22 µM | Potency [5] > 46 µM | Potency [6] | Potency [8] | outcome [9]

Cn1c(=O)cnc2cnc(Nc3ccccc3)nc21
inactive: Potency [1] > 11.4 µM | activity change, negative = inhibition [3] -6.55% | activity, negative = inhibition [4] -16.6% | Potency [15] > 9.22 µM | Potency [5] > 46 µM | outcome [9]
active: Potency [12] 2 µM

COc1ccccc1CNc1cc(-c2cccc(NS(C)(=O)=O)c2)ncn1
active: Potency [12] 15.8 µM | Potency [13] 5.01 µM
inactive: Potency [1] > 11.4 µM | activity change, negative = inhibition [3] -3.65% | activity, negative = inhibition [4] -1.76% | Potency [15] > 46 µM | Potency [5] > 46 µM | Potency [6] | Potency [7] | activity change, negative = inhibition [17] 33% [at 2.29 µM] | Potency [8] | Potency [10] | outcome [18] | outcome [9]

O=S(=O)(c1ccccc1)N1CCC[C@@]2(CCN(C(c3ccccc3)c3ccccc3)C2)C1
inactive: Potency [1] > 11.4 µM | Potency [12] | activity change, negative = inhibition [3] -29.6% | activity, negative = inhibition [4] 13.8% | Potency [5] > 46 µM | Potency [6] | Potency [8] | outcome [9]
active: Potency [13] 3.16 µM | Potency [14] 0.631 µM

O=C(c1ccncc1)N1CCC2(CC1)CN(c1ccc(-c3ccccc3)cc1)C2
inactive: Potency [1] > 11.4 µM | Potency [12] | activity change, negative = inhibition [3] 17.4% | activity, negative = inhibition [4] -19.8% | Potency [5] > 46 µM | Potency [6] | Potency [7] | Potency [8] | outcome [9]

CCNc1ncc2nc(-c3ccc(Cl)cc3)c(=O)n(C3CC3)c2n1
active: Potency [12] 0.501 µM | Potency [16] 0.398 µM
inactive: Potency [1] > 11.4 µM | activity change, negative = inhibition [3] -4.85% | Potency [15] > 9.22 µM | Potency [5] > 46 µM | Potency [6] | Potency [7] | outcome [9]

COc1cccc(Nc2ncc3nc(-c4ccc(Cl)cc4)c(=O)n(CCC#N)c3n2)c1
inactive: Potency [1] > 11.4 µM | activity, negative = inhibition [4] -26.2% | Potency [15] > 9.22 µM | Potency [5] > 46 µM | Potency [6] | Potency [7] | Potency [8] | outcome [9]
active: Potency [12] 5.01 µM

O=C(c1csnn1)N1CCC2(CCCN(c3ccc(-c4ccccc4)cc3)C2)CC1
active: Potency [13] 7.94 µM
inactive: Potency [1] > 11.4 µM | Potency [12] | activity change, negative = inhibition [3] -15.8% | activity, negative = inhibition [4] 1.9% | Potency [5] > 46 µM | Potency [6] | Potency [7] | Potency [8] | outcome [9]

O=C(c1cc(C(F)(F)F)cc(C(F)(F)F)c1)N1CCC2(CCCN(c3ccccn3)C2)CC1
inactive: Potency [1] > 11.4 µM | activity change, negative = inhibition [2] 10.7% | activity, negative = inhibition [4] -14.7% | Potency [5] > 46 µM | Potency [6] | activation [16] 2.81% | outcome [9]
